Drawing on PubChem BioAssay (NCI), this text covers growth for eight molecules.

Some test systems named below: SR leukemia; RPMI-8226 leukemia; OVCAR-8 ovarian; OVCAR-5 ovarian; OVCAR-4 ovarian; SK-OV-3 ovarian; IGROV1 ovarian; OVCAR-3 ovarian; HS 578T breast; NCI/ADR-RES ovarian; T-47D breast; BT-549 breast; MDA-MB-435 melanoma; SW-620 colon; MCF7 breast; HCT-116 colon; HCC-2998 colon; KM12 colon.
What all share (experiment): NCI-60 one-dose screen, 48 h (100 = growth as untreated, 0 = no growth, -100 = all killed)
Common to all, as to conditions: 10 µM unless noted

Structures are written as SMILES. This is part of a sample that, as a whole, favours compounds with a hit. Of some 83,000 tested, about 20% had one in any assay.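 The endpoint reported here, percent growth, reads 100 for growth as untreated, 0 for no net growth and -100 for all cells dead.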 A number with no mark means an inactive call. Active and inactive are the calls of the source. The calls were made as follows: active = growth percent below 10; inactive = the rest.

As to `O=C(CSc1nnc(-c2cccs2)n1-c1ccccc1)Nc1ccccc1F`, the growth with SR leukemia was 25.3%; with RPMI-8226 leukemia it was 88.7%; in the experiment with OVCAR-8 ovarian it was 95.1%; with OVCAR-5 ovarian, 100%; in the experiment with OVCAR-4 ovarian, 95.1%; in the experiment with SK-OV-3 ovarian it was 96.4%. Moreover, the growth was 84.9% with IGROV1 ovarian; 86.9% in the experiment with OVCAR-3 ovarian; 91.6% in the experiment with HS 578T breast; 49.2% with NCI/ADR-RES ovarian; 88.9% with T-47D breast; 89.2% in the experiment with BT-549 breast. Further, the growth in the experiment on MDA-MB-435 melanoma was 3.39% (active); in the experiment on SW-620 colon, 69.3%; in the experiment with MCF7 breast it was 58.9%; in the experiment with HCT-116 colon it was 83.7%; in the experiment with HCC-2998 colon, 91.6%; in the experiment with KM12 colon it was 61.5%.

Take `C#C[C@]1(O)CC[C@H]2[C@@H]3CC=C4c5sc(Nc6ccc(C)cn6)nc5CC[C@]4(C)[C@H]3CC[C@@]21C`: the growth with SR leukemia is -15% (active); in the experiment with RPMI-8226 leukemia it was -32% (active); with OVCAR-8 ovarian, 25.3%; in the experiment with OVCAR-5 ovarian, 22.2%; in the experiment on OVCAR-4 ovarian it was 42.8%; in the experiment with SK-OV-3 ovarian it was -44.8% (active). For the same molecule, the growth in the experiment with IGROV1 ovarian was 29.4%; with OVCAR-3 ovarian it was 34%; in the experiment with HS 578T breast it was -11.9% (active); in the experiment on NCI/ADR-RES ovarian, 20.3%; with T-47D breast it was 18.9%; with BT-549 breast, -12.7% (active). Also, the growth with MDA-MB-435 melanoma was -51.8% (active); in the experiment with SW-620 colon, -53.1% (active); in the experiment on MCF7 breast, -68.9% (active); in the experiment with HCT-116 colon, 5.1% (active); in the experiment with HCC-2998 colon, 19.2%; in the experiment on KM12 colon, -35.5% (active).

Consider `CN(C)c1ccc(/C=N/Nc2nc(N/N=C/c3ccc(N(C)C)cc3)nc(N3CCCCC3)n2)cc1`, for which the growth was -14.1% (active) with SR leukemia; 32.6% in the experiment on RPMI-8226 leukemia; 56.6% in the experiment with OVCAR-8 ovarian; 96.1% in the experiment with OVCAR-5 ovarian; 106% in the experiment on OVCAR-4 ovarian; 132% with SK-OV-3 ovarian. Moreover, the growth is 93.8% in the experiment on IGROV1 ovarian; 65.6% in the experiment on OVCAR-3 ovarian; 106% in the experiment with HS 578T breast; 58.3% with NCI/ADR-RES ovarian; 46% in the experiment with T-47D breast; 111% in the experiment with BT-549 breast. Also, the growth with MDA-MB-435 melanoma was 60.4%; with SW-620 colon it was 64.2%; in the experiment with MCF7 breast it was 31.1%; with HCT-116 colon, 14.9%; in the experiment with HCC-2998 colon, 103%; with KM12 colon it was 93%.

Take `C[C@H]1OCC2(CCN(c3cnc(C(=O)Nc4cc(F)cc5cccnc45)cn3)CC2)[C@H]1N`: the growth in the experiment on SR leukemia was -0.453% (active); in the experiment on RPMI-8226 leukemia it was 42.1%; in the experiment on OVCAR-8 ovarian, 77.6%; with OVCAR-5 ovarian it was 74.3%; in the experiment with OVCAR-4 ovarian, 10.5%; with SK-OV-3 ovarian it was 98.8%. The growth in the experiment with IGROV1 ovarian is 20.1%; with OVCAR-3 ovarian, 19.5%; with HS 578T breast, 60.8%; in the experiment on NCI/ADR-RES ovarian, 72.2%; in the experiment with T-47D breast it was 35.3%; with BT-549 breast it was 91.5%. For the same molecule, the growth with MDA-MB-435 melanoma is 79.7%; in the experiment on SW-620 colon, 4.8% (active); in the experiment with MCF7 breast, 1.15% (active); in the experiment on HCT-116 colon, 13.9%; with HCC-2998 colon it was 78.3%; with KM12 colon it was 82.5%.

On to `CC(C)=CCC[C@](C)(O)[C@H]1CC[C@]2(C)[C@@H]1CC[C@@H]1[C@@]3(C)CC[C@H](N)C(C)(C)[C@@H]3CC[C@]12C`, for which the growth was -24.4% (active) with SR leukemia; -9.63% (active) in the experiment with RPMI-8226 leukemia; 98.1% in the experiment with OVCAR-8 ovarian; 108% in the experiment with OVCAR-5 ovarian; 97.5% in the experiment on OVCAR-4 ovarian; 104% with SK-OV-3 ovarian. The growth is 93.3% in the experiment with IGROV1 ovarian; 107% in the experiment on OVCAR-3 ovarian; 94.6% in the experiment with HS 578T breast; 88.9% in the experiment on NCI/ADR-RES ovarian; 107% with T-47D breast; 98.8% in the experiment with BT-549 breast. In addition, the growth in the experiment with MDA-MB-435 melanoma is 94.2%; in the experiment on SW-620 colon, 8.73% (active); with MCF7 breast, 3.07% (active); with HCT-116 colon it was -28.2% (active); in the experiment on HCC-2998 colon it was 63.3%; in the experiment on KM12 colon, 48.9%.

With `Cn1cc(-c2cc3ncnc(Nc4ccc(CC(=O)Nc5nc(C(C)(C)C)cs5)cc4)c3s2)cn1`, the growth is 36.2% in the experiment on SR leukemia; 38.8% in the experiment on RPMI-8226 leukemia; 38.1% in the experiment on OVCAR-8 ovarian; 84.3% in the experiment on OVCAR-5 ovarian; 28.2% with OVCAR-4 ovarian; 26.2% in the experiment on SK-OV-3 ovarian. For the same molecule, the growth in the experiment on IGROV1 ovarian was 12%; in the experiment with OVCAR-3 ovarian it was 62.3%; with HS 578T breast it was 47.3%; with NCI/ADR-RES ovarian, 101%; in the experiment on T-47D breast, 3.67% (active); in the experiment with BT-549 breast, 61.3%. For the same molecule, the growth with MDA-MB-435 melanoma was 54.6%; in the experiment on SW-620 colon it was 53.8%; in the experiment with MCF7 breast it was 41.8%; in the experiment with HCT-116 colon, 39%; in the experiment on HCC-2998 colon, 74.6%; in the experiment on KM12 colon it was 13.2%.

For the molecule `C#CCN(C)CCCOc1ccc(NC(=O)CCCCCCCCC(=O)NO)cc1Cl`, the growth in the experiment with SR leukemia is 32.7%; in the experiment with RPMI-8226 leukemia, 40.2%; in the experiment with OVCAR-8 ovarian, 53.4%; with OVCAR-5 ovarian, 68.8%; with OVCAR-4 ovarian, 74.3%; with SK-OV-3 ovarian, 84.8%. Further, the growth was 71.5% with IGROV1 ovarian; 73.7% with OVCAR-3 ovarian; 70.3% in the experiment with HS 578T breast; 82.7% with NCI/ADR-RES ovarian; 72.6% in the experiment with T-47D breast; 92.5% in the experiment on BT-549 breast. For the same molecule, the growth in the experiment with MDA-MB-435 melanoma was 74.2%; with SW-620 colon, 63.1%; with MCF7 breast, 31.9%; in the experiment on HCT-116 colon, 39.2%; in the experiment on HCC-2998 colon it was 71.8%; in the experiment on KM12 colon, 83.4%.

Turning to `NC1CC2(CCN(c3cnc(C(=O)Nc4cc(F)cc5cccnc45)cn3)CC2)C1`, the growth in the experiment on SR leukemia was 3.71% (active); in the experiment on RPMI-8226 leukemia, 61.1%; in the experiment on OVCAR-8 ovarian, 94.6%; in the experiment on OVCAR-5 ovarian it was 85.9%; with OVCAR-4 ovarian, 95.2%; in the experiment on SK-OV-3 ovarian it was 107%. Moreover, the growth was 64.8% in the experiment with IGROV1 ovarian; 85.2% in the experiment with OVCAR-3 ovarian; 94.2% with HS 578T breast; 89.2% in the experiment with NCI/ADR-RES ovarian; 64.5% in the experiment on T-47D breast; 84.8% with BT-549 breast. Moreover, the growth in the experiment with MDA-MB-435 melanoma is 70.9%; in the experiment on SW-620 colon, 42.8%; in the experiment on MCF7 breast it was 46.2%; with HCT-116 colon, 38.5%; in the experiment on HCC-2998 colon it was 83.7%; in the experiment on KM12 colon, 81.7%.
